Rows were chosen to be rich in hits. Some 1.1% of all compounds tested hit in one or more screens of this group.
miR-21 reporter = qHTS Assay for Modulators of miRNAs and/orActivators of miR-21. HeLa miR-21 FLuc reporter, luciferase, 48 h. Potency, µM (top dose mostly 38.3 µM), usual class: activators. 340,000 tested, under 10 active;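 further: miR-21 action dims this reporter so a rising signal means less miR-21 action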
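HeLa cells stably expressing CMV-driven firefly luciferase with a downstream miR-21 binding sequence, endogenously expressing miR-21, were treated with titrations (up to about 40uM final) for 48 hours at 37 degree Celsius. Luciferase luminescence was read after lysis.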
Apoferritin bind = qHTS Assay for Identification of Novel General Anesthetics. Ferritin light chain (Equus caballus), P02791. apoferritin/1-aminoanthracene competitive binding, fluorescence. Potency, µM (series often up to 77.5 µM), usual class: inhibitors. actives 0.074% (n = 350,000); further: nearly all actives have a fitted effect of over 20% in size
Target sequence (P02791 2-175 limits assumed): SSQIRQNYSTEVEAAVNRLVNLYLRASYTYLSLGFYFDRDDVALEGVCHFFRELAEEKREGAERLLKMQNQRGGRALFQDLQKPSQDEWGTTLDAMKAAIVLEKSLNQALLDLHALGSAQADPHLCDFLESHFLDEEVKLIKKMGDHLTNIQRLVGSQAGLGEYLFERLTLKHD
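In PBS, apoferritin at 10 uM is loaded with 1-AMA from a 50% saturated solution. After 10 min of compound exposure at ambient temperature, reduced 535 nm fluorescence indicates probe displacement.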
BRCA1 expr act = qHTS Assay to Identify Small Molecule Activators of BRCA1 Expression | Potency, µM (highest dose often 46.1 µM), most hits filed as activators | actives 1.1% (n = 380,000) | MCF7-BRCA1-FFLuc reporter, luminescence, 48 h; response scale: scaled: vehicle 0%, 10 µM genistein 100%; further: nearly all actives have a fitted effect of over 80% in size
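MCF7 cells carrying a BRCA1-firefly luciferase reporter (2000 cells/well, phenol-red free MEM) were attached for 2 h at 37 °C, then given compounds for 48 h. Luminescence was read 15 min after luciferase reagent; activity normalized to genistein (10 microM) and DMSO.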
p53 reactivation = qHTS assay for re-activators of p53 using a Luc reporter; H1299 p53-A138V BP100-luciferase reporter, luminescence, 24 h; Potency, µM (highest dose often 92.2 µM), actives largely listed as activators; actives 0.063% (n = 320,000); AID 504706, 2011; further: nearly all actives have a fitted effect of over 45% in size
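H1299 (p53-null), stable ts p53-A138V + BP100-Luc; 1000 cells/well, Opti-MEM/10% FBS; cpd 4 pt, 1:5; 24 h, 37 deg C, 5% CO2; detection reagent 10 min RT; luminescence.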
Numbers stand for hits; . = inactive; ? = inconclusive; / = not tested or not shown; ! = not confirmed by another sample. The call rests on the fitted dose curve; in most records, active means well fitted curve in the direction sought with a large enough effect; inconclusive means small, poorly fitted or top-dose-only effect, or another doubt; inactive means no such curve, though single readings can be large; an effect the other way counts as inactive or inconclusive.

SMILES	miR-21 reporter	Apoferritin bind	BRCA1 expr act	p53 reactivation
O=C(NCc1ccco1)c1c2c(nc3ccccc13)CCC2	.	.	.	.
O=C(c1cccs1)N1CCc2ccccc21	.	?	7.94µM	/
CCOc1cccc(C(=O)NC(=S)Nc2cccnc2)c1	.	.	.	.
CCCCNC(=O)c1cnc2sc(N3CCCCCC3)nn2c1=O	.	.	/	/
Cc1cccc(COc2ncnc3nc[nH]c23)c1	.	.	10µM	.
CC(=O)c1ccc(N2CCN(C(=O)NCc3noc4ccc(C)cc34)CC2)cc1	.	.	/	/
Cc1nc2ccccc2nc(=O)c1NNc1ccccc1	.	.	5µM!	?
O=C(CCCc1ccncc1)c1ccccc1	/	/	3.98µM	/
CN(CC(=O)Nc1ccccc1Br)C(=O)c1cc([N+](=O)[O-])ccc1N1CCOCC1	/	/	.	.
O=C(CCSc1ccc(Cl)cc1)N1CCOCC1	.	.	7.9µM	?
CC(C)C(=O)N1CCN(c2nc3ccc(Cl)cc3s2)CC1	.	.	5.01µM	.
CCc1ccc2nc(N3CCN(C(=O)C(C)(C)C)CC3)sc2c1	.	.	12.6µM	.
COc1ccc(C(=O)Nc2ccc(SC(F)F)cc2)cc1	.	.	1.26µM	?
O=C(/C=C/c1cccs1)c1ccc(NC(=O)c2cccc(Br)c2)cc1	.	.	11.2µM	.
N#Cc1ccc(-c2cn3c(n2)SCC3)cc1	.	.	.	.
Cn1c(SCCOc2ccccc2)nnc1-c1ccc(NC(=O)CCc2ccccc2)cc1	/	/	.	/
O=C(COc1ccccc1)Nc1nc2c(s1)CCCC2	.	.	3.2µM	.
CCN(CC)S(=O)(=O)c1ccc2nc(NC(=O)c3ccco3)sc2c1	.	.	11µM	.
COc1ccc2nc(NC(=O)C3CCN(C(=O)c4ccco4)CC3)sc2c1	.	.	13µM	.
O=C(Nc1ccc(CN2CCCCC2)cc1)Nc1ccccc1Cl	.	.	7.1µM	.
COc1ccc(C(=O)N2c3ccccc3C(=O)OC2c2ccc3c(c2)OCO3)cc1 (stereo unspecified)	.	.	11µM	?
Cc1ccc(C)c(N2CCN(c3nc4ccccc4c4nc(-c5cccnc5)nn34)CC2)c1	.	.	.	/
Cc1ccc(NC(=O)Nc2ccc3c(c2)nc(C)n3C)cc1	.	.	.	.
COc1ccc2nc(NC(=O)c3ccco3)sc2c1	.	.	?	.
O=C(CCNS(=O)(=O)c1ccccc1C(F)(F)F)NC1CCCCCC1	/	/	.	.
SMILES	miR-21 reporter	Apoferritin bind	BRCA1 expr act	p53 reactivation
COc1cccc(CNC(=O)C(Cc2ccccc2)NS(=O)(=O)c2ccc3c(c2)CCN3C(C)=O)c1 (stereo unspecified)	.	.	/	/
CC(=O)Oc1ccc(C2OC(=O)c3ccccc3N2C(C)=O)cc1 (stereo unspecified)	.	.	.	.
CCN1CCN(Cc2ccc(NC(=O)Nc3ccccc3Cl)cc2)CC1	.	.	?	20µM
CC(=O)c1cccc(NC(=O)c2ccc3c(c2)CCCC3)c1	.	.	3.5µM	?
Clc1cc(Cl)c2nc(N3CCOCC3)sc2c1	.	.	11.2µM	?
Nc1cc(C2CCCC2)nn1-c1ccccc1	.	.	10µM	.
CSc1cccc(NC(=O)C2C3C=CC4(O3)C2C(=O)N(CCN2CCOCC2)C4C(=O)NC2CCCCC2)c1 (stereo unspecified)	.	.	.	.
Cc1cc(C(=O)COC(=O)c2ccc(Cl)c(S(N)(=O)=O)c2)c(C)n1C1CC1	/	/	11µM	?
O=C(O)c1cc(NN=C2CCN(Cc3ccccc3)CC2)ccc1Cl	.	.	3.16µM	.
CC1(C)CCc2cc(S(=O)(=O)N3CCN(S(=O)(=O)c4c(F)cccc4F)CC3)ccc2O1	/	/	7.94µM	?
CCS(=O)(=O)c1nc(S(=O)(=O)c2ccc(C)cc2)c(NCC(C)C)s1	.	.	.	/
O=S(=O)(c1ccc2c(c1)OCCO2)N1CCCN(S(=O)(=O)c2c(F)cccc2F)CC1	/	/	.	.
CCOc1ccc(-n2c(SCC(=O)N3CCOCC3)nc3c([nH]c4ccccc43)c2=O)cc1	.	.	.	/
CSc1cccc(NC(=O)Nc2ccc(Cl)cc2)c1	.	.	7.94µM	.
Cc1ccc(SCC(=O)Nc2ccc(N3CCN(C)CC3)c(F)c2)c(C)c1	.	?	.	?
Cc1ccc(NC(=O)c2ccc(OC(=O)c3cc4ccccc4o3)cc2)cc1	.	.	3.98µM	?
